Experimental data as given in PubChem BioAssay (NCI).
This is part of a sample that, as a whole, favours compounds with a hit. Of some 83,000 tested, about 20% had one in any assay.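 Single-concentration screen, 48 h exposure, 96-well plates. Endpoint: percent growth. Below 10 = active.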 Unmarked numbers belong to inactive results. Calls of active or inactive are those of the source.

Legend:
Experiment in all cases: NCI-60 one-dose screen, 48 h (100 = growth as untreated, 0 = no growth, -100 = all killed)
Settings in all cases: 10 µM unless noted
DU-145 prostate = system: DU-145 prostate
K-562 leukemia = system: K-562 leukemia
MALME-3M melanoma = system: MALME-3M melanoma
MDA-MB-231 breast = system: MDA-MB-231 breast
RXF 393 renal = system: RXF 393 renal
SF-268 CNS = system: SF-268 CNS
SF-295 CNS = system: SF-295 CNS
SF-539 CNS = system: SF-539 CNS
UACC-257 melanoma = system: UACC-257 melanoma
M14 melanoma = system: M14 melanoma
HCT-15 colon = system: HCT-15 colon
HT29 colon = system: HT29 colon
SNB-75 CNS = system: SNB-75 CNS
SNB-19 CNS = system: SNB-19 CNS
U251 CNS = system: U251 CNS
PC-3 prostate = system: PC-3 prostate
SK-MEL-5 melanoma = system: SK-MEL-5 melanoma
UACC-62 melanoma = system: UACC-62 melanoma
LOX IMVI melanoma = system: LOX IMVI melanoma
SK-MEL-28 melanoma = system: SK-MEL-28 melanoma

## O=C(NCCCNc1cc(-c2cn(-c3ccccc3)nc2-c2cccc(O)c2)ccn1)c1ccc(F)cc1
DU-145 prostate
  growth: 48.4%
K-562 leukemia
  growth: 0.281% (active)
MALME-3M melanoma
  growth: -12.1% (active)
MDA-MB-231 breast
  growth: -13.6% (active)
RXF 393 renal
  growth: 15.9%
SF-268 CNS
  growth: 31.3%
SF-295 CNS
  growth: -4.5% (active)
SF-539 CNS
  growth: 13.9%
UACC-257 melanoma
  growth: -51.7% (active)
M14 melanoma
  growth: -41.8% (active)
HCT-15 colon
  growth: -4.32% (active)
HT29 colon
  growth: 0.339% (active)
SNB-75 CNS
  growth: 10.9%
SNB-19 CNS
  growth: 54.2%
U251 CNS
  growth: 15.6%
PC-3 prostate
  growth: 12.6%
SK-MEL-5 melanoma
  growth: -24.8% (active)
UACC-62 melanoma
  growth: -1.62% (active)
LOX IMVI melanoma
  growth: 21.5%
SK-MEL-28 melanoma
  growth: -34.8% (active)

## Cc1ccc(Cc2cnc(NC(=O)c3ccc4noc(-c5ccccc5)c4c3)s2)cc1
DU-145 prostate
  growth: 102%
K-562 leukemia
  growth: 91.2%
MALME-3M melanoma
  growth: 106%
MDA-MB-231 breast
  growth: 94.8%
RXF 393 renal
  growth: -4.67% (active)
SF-268 CNS
  growth: 98.9%
SF-295 CNS
  growth: 95.9%
SF-539 CNS
  growth: 94.7%
UACC-257 melanoma
  growth: 99.3%
M14 melanoma
  growth: 93.4%
HCT-15 colon
  growth: 88.6%
HT29 colon
  growth: 65.3%
SNB-75 CNS
  growth: 94.1%
SNB-19 CNS
  growth: 92.2%
U251 CNS
  growth: 96.3%
PC-3 prostate
  growth: 75.2%
SK-MEL-5 melanoma
  growth: 94.9%
UACC-62 melanoma
  growth: 77%
LOX IMVI melanoma
  growth: 93.1%
SK-MEL-28 melanoma
  growth: 99%

## Cc1ccc(/C=C/c2c(C(=O)/C=C/c3ccc(Cl)cc3)c(C)nc3ccccc23)cc1
DU-145 prostate
  growth: -38.8% (active)
K-562 leukemia
  growth: 5.31% (active)
MALME-3M melanoma
  growth: -31.2% (active)
MDA-MB-231 breast
  growth: -24.2% (active)
RXF 393 renal
  growth: -66.4% (active)
SF-268 CNS
  growth: 38.1%
SF-295 CNS
  growth: -29.3% (active)
SF-539 CNS
  growth: -85.5% (active)
UACC-257 melanoma
  growth: 8.99% (active)
M14 melanoma
  growth: -0.212% (active)
HCT-15 colon
  growth: -39.9% (active)
HT29 colon
  growth: 8.51% (active)
SNB-75 CNS
  growth: 68.8%
SNB-19 CNS
  growth: -21.4% (active)
U251 CNS
  growth: -36.9% (active)
PC-3 prostate
  growth: 11.6%
SK-MEL-5 melanoma
  growth: -40.6% (active)
UACC-62 melanoma
  growth: -32.8% (active)
LOX IMVI melanoma
  growth: -91% (active)
SK-MEL-28 melanoma
  growth: -55% (active)

## CC(=O)C(C)Cc1cc2c(cc1C)C(C)(C)CCC2(C)C (stereo not given)
DU-145 prostate
  growth: 107%
K-562 leukemia
  growth: 105%
MALME-3M melanoma
  growth: 99%
MDA-MB-231 breast
  growth: 109%
RXF 393 renal
  growth: 104%
SF-268 CNS
  growth: 100%
SF-295 CNS
  growth: 102%
SF-539 CNS
  growth: 102%
UACC-257 melanoma
  growth: 79.1%
M14 melanoma
  growth: 88.1%
HCT-15 colon
  growth: 96.7%
HT29 colon
  growth: 93.3%
SNB-75 CNS
  growth: 96.4%
SNB-19 CNS
  growth: 116%
U251 CNS
  growth: 97.1%
PC-3 prostate
  growth: 77.4%
SK-MEL-5 melanoma
  growth: 103%
UACC-62 melanoma
  growth: 99.4%
LOX IMVI melanoma
  growth: 90.7%
SK-MEL-28 melanoma
  growth: 106%

## CCCCCCCCCCCCCCCCCC1=NCCN1CCOC1=C(Cl)C(=O)c2ccccc2C1=O
DU-145 prostate
  growth: 109%
K-562 leukemia
  growth: 21.7%
MALME-3M melanoma
  growth: 67.1%
MDA-MB-231 breast
  growth: 55.9%
RXF 393 renal
  growth: 102%
SF-268 CNS
  growth: 91.2%
SF-295 CNS
  growth: 108%
SF-539 CNS
  growth: 104%
UACC-257 melanoma
  growth: 72.3%
M14 melanoma
  growth: 83.1%
HCT-15 colon
  growth: 55.4%
HT29 colon
  growth: 65%
SNB-75 CNS
  growth: 87.4%
SNB-19 CNS
  growth: 81.4%
U251 CNS
  growth: 66.4%
PC-3 prostate
  growth: 55.3%
SK-MEL-5 melanoma
  growth: 103%
UACC-62 melanoma
  growth: 40.6%
LOX IMVI melanoma
  growth: 66.6%
SK-MEL-28 melanoma
  growth: 92.1%

## COc1cc(C2CC(c3cc(OC)c(OCCCOc4ccc(-n5c(/C=C/c6ccccc6)nc6ccccc6c5=O)cc4)c(OC)c3)=NO2)cc(OC)c1OC (stereo not given)
DU-145 prostate
  growth: 120%
K-562 leukemia
  growth: 78.7%
MALME-3M melanoma
  growth: 143%
MDA-MB-231 breast
  growth: 110%
RXF 393 renal
  growth: 116%
SF-268 CNS
  growth: 107%
SF-295 CNS
  growth: 81%
SF-539 CNS
  growth: 108%
UACC-257 melanoma
  growth: 106%
M14 melanoma
  growth: 127%
HCT-15 colon
  growth: 84.7%
HT29 colon
  growth: 104%
SNB-75 CNS
  growth: 86.9%
SNB-19 CNS
  growth: 110%
U251 CNS
  growth: 103%
PC-3 prostate
  growth: 79.4%
SK-MEL-5 melanoma
  growth: 95.6%
UACC-62 melanoma
  growth: 82.6%
LOX IMVI melanoma
  growth: 94.6%
SK-MEL-28 melanoma
  growth: 104%

## COC(=O)c1ccc(CSc2nnc(-c3c(C)nc4ccc(C)cn34)o2)cc1
DU-145 prostate
  growth: 106%
K-562 leukemia
  growth: 82.6%
MALME-3M melanoma
  growth: 111%
MDA-MB-231 breast
  growth: 84.1%
RXF 393 renal
  growth: 97%
SF-268 CNS
  growth: 102%
SF-295 CNS
  growth: 105%
SF-539 CNS
  growth: 103%
UACC-257 melanoma
  growth: 116%
M14 melanoma
  growth: 105%
HCT-15 colon
  growth: 104%
HT29 colon
  growth: 111%
SNB-75 CNS
  growth: 85.9%
SNB-19 CNS
  growth: 94.2%
U251 CNS
  growth: 99.2%
PC-3 prostate
  growth: 106%
SK-MEL-5 melanoma
  growth: 93.8%
UACC-62 melanoma
  growth: 89.2%
LOX IMVI melanoma
  growth: 94.2%
SK-MEL-28 melanoma
  growth: 103%

## Nc1n[nH]c2cc(F)c([C@@H]3Nc4c(F)cc5[nH]ncc5c4[C@H]4C5CCC(C5)[C@@H]34)cc12 (stereo not given in full)
DU-145 prostate
  growth: -0.222% (active)
K-562 leukemia
  growth: 11.6%
MALME-3M melanoma
  growth: 46.3%
MDA-MB-231 breast
  growth: 15.5%
RXF 393 renal
  growth: 41.3%
SF-268 CNS
  growth: 10.5%
SF-295 CNS
  growth: 15%
SF-539 CNS
  growth: 4.53% (active)
UACC-257 melanoma
  growth: 72.4%
M14 melanoma
  growth: 21.2%
HCT-15 colon
  growth: 6.76% (active)
HT29 colon
  growth: 17%
SNB-75 CNS
  growth: -20.9% (active)
SNB-19 CNS
  growth: 53.1%
U251 CNS
  growth: 33.2%
PC-3 prostate
  growth: 22.5%
SK-MEL-5 melanoma
  growth: 8.05% (active)
UACC-62 melanoma
  growth: 35.3%
LOX IMVI melanoma
  growth: 20.2%
SK-MEL-28 melanoma
  growth: 52.8%
